In all, about 5,500 compounds went through this assay and about 2,000 (36%) were called active. About 18% were inconclusive and are not listed. The list shows a part of the results. Values without a mark were called inactive. Rule as the data show it: active = normalized growth mostly below about 0.91 (no sharp cut-off); inconclusive = no clear call, values can overlap the other calls; inactive = mostly above about 0.92.
Experiment: chemical genetic growth profiling, strain panel (AID 1159580);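 also: tested at 20 µM; growth read once vehicle control cultures reached saturation at 30 °C; 1 = growth at the plate median or of vehicle wells; lower values mean less growth of the strain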
Conditions: S. cerevisiae deletion strains, growth OD

CC(=O)Oc1c2c(c(CC=C(C)C)c3c1C(=O)C1=C[C@@H]4CC5C(C)(C)OC(C/C=C(\C)C(=O)O)(C4=O)[C@@]15O3)OC(C)(CCC=C(C)C)C=C2 (stereo partly specified)
normalized growth (locus YAL021C, strain ccr4, active compounds read low): 0.99
normalized growth (locus YAL026C, strain drs2, active compounds read low): 0.986
normalized growth (locus YAL030W, strain snc1, active compounds read low): 0.977
normalized growth (locus YBL061C, strain skt5, active compounds read low): 0.984
normalized growth (locus YBR009C, strain hhf1, active compounds read low): 0.948
normalized growth (locus YBR023C, strain chs3, active compounds read low): 0.962
normalized growth (locus YBR171W, strain sec66, active compounds read low): 0.989
normalized growth (locus YBR231C, strain swc5, active compounds read low): 0.953
normalized growth (locus YBR279W, strain paf1, active compounds read low): 0.975
normalized growth (locus YCL011C, strain gbp2, active compounds read low): 0.98
normalized growth (locus YCL016C, strain dcc1, active compounds read low): 0.97
normalized growth (locus YCL069W, strain vba3, active compounds read low): 0.991
normalized growth (locus YCR088W, strain abp1, active compounds read low): 0.972
normalized growth (locus YDL005C, strain med2, active compounds read low): 0.977
normalized growth (locus YDL040C, strain nat1, active compounds read low): 0.978
normalized growth (locus YDR001C, strain nth1, active compounds read low): 0.988
normalized growth (locus YDR069C, strain doa4, active compounds read low): 0.933
normalized growth (locus YDR137W, strain rgp1, active compounds read low): 0.551 (active)
normalized growth (locus YDR159W, strain sac3, active compounds read low): 0.975
normalized growth (locus YDR195W, strain ref2): 1.11
normalized growth (locus YDR297W, strain sur2, active compounds read low): 0.969
normalized growth (locus YDR334W, strain swr1, active compounds read low): 0.976
normalized growth (locus YDR335W, strain msn5, active compounds read low): 0.994
normalized growth (locus YDR392W, strain spt3, active compounds read low): 0.695 (active)
normalized growth (locus YEL003W, strain gim4, active compounds read low): 0.978
normalized growth (locus YEL037C, strain rad23, active compounds read low): 0.99
normalized growth (locus YEL061C, strain CIN8 (second series), active compounds read low): 1
normalized growth (locus YER015W, strain faa2, active compounds read low): 0.989
normalized growth (locus YER016W, strain bim1, active compounds read low): 0.971
normalized growth (locus YER111C, strain swi4, active compounds read low): 0.99
normalized growth (locus YER155C, strain BEM2 (second series), active compounds read low): 0.96
normalized growth (locus YFR010W, strain ubp6, active compounds read low): 0.938
normalized growth (locus YGL167C, strain pmr1, active compounds read low): 0.982
normalized growth (locus YGL173C, strain kem1, active compounds read low): 0.97
normalized growth (locus YGL227W, strain vid30, active compounds read low): 1
normalized growth (locus YGL240W, strain doc1, active compounds read low): 0.983
normalized growth (locus YGL253W, strain hxk2, active compounds read low): 0.989
normalized growth (locus YHR013C, strain ard1, active compounds read low): 0.894
normalized growth (locus YHR027C, strain rpn1, active compounds read low): 0.984
normalized growth (locus YHR142W, strain chs7, active compounds read low): 0.939
normalized growth (locus YJL092W, strain hpr5, active compounds read low): 0.975
normalized growth (locus YJL095W, strain BCK1 (second series), active compounds read low): 0.944
normalized growth (locus YJL115W, strain asf1, active compounds read low): 1.01
normalized growth (locus YJL129C, strain trk1, active compounds read low): 0.76 (active)
normalized growth (locus YJL154C, strain vps35, active compounds read low): 0.996
normalized growth (locus YJL164C, strain tpk1, active compounds read low): 0.951
normalized growth (locus YJL166W, strain qcr8, active compounds read low): 0.984
normalized growth (locus YJL187C, strain SWE1, active compounds read low): 0.974
normalized growth (locus YKL160W, strain elf1, active compounds read low): 0.962
normalized growth (locus YKR026C, strain gcn3, active compounds read low): 0.983
normalized growth (locus YKR091W, strain srl3, active compounds read low): 0.978
normalized growth (locus YLL001W, strain dnm1, active compounds read low): 0.979
normalized growth (locus YLL026W, active compounds read low): 1
normalized growth (locus YLL041C, strain sdh2, active compounds read low): 0.994
normalized growth (locus YLR027C, strain aat2, active compounds read low): 0.977
normalized growth (locus YLR221C, strain rsa3, active compounds read low): 0.969
normalized growth (locus YLR258W, strain gsy2, active compounds read low): 0.979
normalized growth (locus YLR262C, strain YPT6 (second series), active compounds read low): 0.543 (active)
normalized growth (locus YLR320W, strain mms22, active compounds read low): 0.806 (active)
normalized growth (locus YLR342W, strain FKS1, active compounds read low): 0.963
normalized growth (locus YLR357W, strain rsc2, active compounds read low): 1.05
normalized growth (locus YLR370C, strain arc18, active compounds read low): 0.946
normalized growth (locus YLR384C, strain iki3, active compounds read low): 0.981
normalized growth (locus YML120C, strain ndi1, active compounds read low): 0.996
normalized growth (locus YMR058W, strain fet3, active compounds read low): 0.982
normalized growth (locus YMR125W, strain sto1, active compounds read low): 0.993
normalized growth (locus YMR129W, active compounds read low): 0.975
normalized growth (locus YMR205C, strain PFK2, active compounds read low): 0.812 (active)
normalized growth (locus YMR231W, strain pep5, active compounds read low): 0.987
normalized growth (locus YNL071W, strain lat1, active compounds read low): 0.797 (active)
normalized growth (locus YNL209W, strain ssb2, active compounds read low): 0.977
normalized growth (locus YNL248C, strain rpa49, active compounds read low): 0.983
normalized growth (locus YNL322C, strain KRE1 (second series), active compounds read low): 1.01
normalized growth (locus YNR049C, strain mso1, active compounds read low): 0.984
normalized growth (locus YOR001W, strain rrp6, active compounds read low): 0.988
normalized growth (locus YOR070C, strain gyp1, active compounds read low): 0.971
normalized growth (locus YOR080W, strain dia2, active compounds read low): 0.994
normalized growth (locus YOR083W, strain WHI5, active compounds read low): 0.953
normalized growth (locus YOR106W, strain vam3, active compounds read low): 0.931
normalized growth (locus YOR265W, strain rbl2, active compounds read low): 0.962
normalized growth (locus YOR270C, strain vph1, active compounds read low): 0.653 (active)
normalized growth (locus YOR290C, strain snf2, active compounds read low): 0.96
normalized growth (locus YPL051W, strain arl3, active compounds read low): 0.931
normalized growth (locus YPL078C, strain atp4, active compounds read low): 0.967
normalized growth (locus YPL106C, strain sse1, active compounds read low): 1.02
normalized growth (locus YPL240C, strain hsp82, active compounds read low): 0.978

Reference: PubChem BioAssay AID1159580 (chemical genetic matrix, 2015)
